The list is not random: actives were taken first. Their share in the collection is about 14%.
HCMV inh = qHTS Assay for inhibitors of the human cytomegalovirus (HCMV); hit rate 4.5% among 410,000; activity change, negative = inhibition, % at 57.5 µM; HFF cells, HCMV-luciferase reporter, 72 h; stronger effect = lower value; AID 1259415, 2018; in the data active means activity change below about -60%; inconclusive means no clear call, values can overlap the other calls; inactive means above about -39%
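Screen run at 2 compound doses on HFFs infected with reporter HCMV, MOI 1 PFU/cell. Luciferase activity from cell lysates at 72 h post infection gave inhibition relative to buffer-only and Salinomycin wells.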
Pf growth 96h = Primary qHTS for delayed death inhibitors of the malarial parasite plastid, 96 hour incubation; P. falciparum luciferase reporter growth, 96 h; Potency, µM (titrated, usually from 28.7 µM), without a hit: top-dose activity change, negative = inhibition, hits mostly inhibitors; hit rate 6.9% among 320,000; further: potency means the concentration at half of the fitted maximal effect
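Erythrocytes infected with luciferase-expressing P. falciparum were dispensed at 2% hematocrit and 0.05% parasitemia (final), then incubated with compounds 96 hours at 37 C in 5% CO2. Luminescence after detection reagent addition reported growth.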
Sm TGR block = qHTS Assay for the Inhibitors of Schistosoma Mansoni Peroxiredoxins; purified TGR, DTNB reduction, TNB absorbance 405 nm; Potency, µM (titrated, usually from 114 µM), for the others: top-dose activity change, negative = inhibition, hits mostly inhibitors; hit rate 3% among 360,000; further: potency means the concentration at half of the fitted maximal effect; nearly all actives have a fitted effect of over 60% in size
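TGR 20 nM + NADPH 100 uM (dispensed conc.), cpd preinc 15 min RT; start with NADPH (500 uM addition) then DTNB (15 mM addition). Kinetic TNB absorbance, 405 nm filter. Four-parameter Hill fit across titration.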
FBPA Giardia inh = qHTS Assay for Inhibitors of Fructose-1,6-bisphosphate Aldolase from Giardia Lamblia; A8B2U2; purified Giardia FBPA; Potency, µM (doses to about 59.6 µM), for inactives: at the top dose activity, negative = inhibition, actives largely listed as inhibitors; hit rate 0.71% among 290,000; further: potency means the concentration at half of the fitted maximal effect; nearly all actives have a fitted effect of over 55% in size
Target sequence (A8B2U2 whole entry, looked up): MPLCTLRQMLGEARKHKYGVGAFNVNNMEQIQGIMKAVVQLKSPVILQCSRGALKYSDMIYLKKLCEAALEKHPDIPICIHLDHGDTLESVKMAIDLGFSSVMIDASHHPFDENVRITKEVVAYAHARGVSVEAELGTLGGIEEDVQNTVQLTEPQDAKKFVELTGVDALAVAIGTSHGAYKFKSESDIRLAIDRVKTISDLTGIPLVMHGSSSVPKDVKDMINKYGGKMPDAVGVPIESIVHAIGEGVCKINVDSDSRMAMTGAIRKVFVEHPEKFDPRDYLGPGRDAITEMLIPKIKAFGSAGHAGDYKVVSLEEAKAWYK
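Giardia FBPA (40 nM reagent) was preincubated 10 min at RT with compound (up to 57.5 uM final), then substrate plus GAPDH/TPI/NAD/arsenate coupling system with diaphorase/resazurin was added; resorufin fluorescence (525/598 nm) was read after 20 min.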
Pf growth 48h = Primary qHTS for delayed death inhibitors of the malarial parasite plastid, 48 hour incubation. P. falciparum luciferase growth in erythrocytes, 48 h. Potency, µM (series often up to 28.7 µM), for inactives: top-dose activity change, negative = inhibition, usual class: inhibitors. hit rate 5.9% among 310,000; further: potency means the concentration at half of the fitted maximal effect
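Erythrocytes infected with P. falciparum carrying an integrated firefly luciferase reporter (2% hematocrit, 0.1% parasitemia final) were exposed to compounds in RPMI 1640 with 0.5% Albumax at 37 C, 5% CO2. Growth inhibition was scored as reduced luminescence.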
The depositor's hits bear a star; ! = not confirmed by another sample; [ ] = remark or other dose. Unless noted, the call rests on the fitted dose curve; in most records, active means well fitted curve in the direction sought with a large enough effect; inconclusive means small, poorly fitted or top-dose-only effect, or another doubt; inactive means no such curve, though single readings can be large; an effect the other way counts as inactive or inconclusive. On the % scale 0 is the no-effect control and ±100 the full control effect.

What do the screens show for `CC1(C(=O)NS(=O)(=O)C2CC2)CCN(C(=O)c2ccccc2OC(F)(F)F)C1` (stereo unspecified)?
HCMV inh: 10

Results for O=[N+]([O-])c1ccc2c(c1)C(N1CCOCC1)/C(=C/COc1ccc(Cl)cc1Cl)O2 (stereo unspecified) ?
HCMV inh: -20; Pf growth 96h: inconclusive; Sm TGR block: -18%; FBPA Giardia inh: 0%; Pf growth 48h: 12µM*

How did CCOC(=O)C1=CCN(S(=O)(=O)c2ccc(Cl)cc2)C1c1cccc(Br)c1 (stereo unspecified) do in these assays?
HCMV inh: -30

What do the screens show for `CCOC(=O)C1(C)CCN1C(=O)c1cncc(Br)c1` (stereo unspecified)?
HCMV inh: 4

What do the screens show for `O=C(NCCCNC(=O)c1cccs1)c1cccs1`?
HCMV inh: 60; Pf growth 96h: 55%; Sm TGR block: 0%; FBPA Giardia inh: -2%; Pf growth 48h: 11%

What do the screens show for `O=C(CCl)NCc1cc(-c2ccc(Cl)cc2)no1`?
HCMV inh: -113*; Pf growth 96h: 2.9µM*; Sm TGR block: 32µM*; FBPA Giardia inh: 4%; Pf growth 48h: 2.1µM*

How did CCN(CC)c1ccc(/C=N/Nc2nc(C)cc(=O)[nH]2)c(O)c1 do in these assays?
HCMV inh: -98*; Pf growth 96h: 1.9µM*; Sm TGR block: 4%; FBPA Giardia inh: -21%; Pf growth 48h: 1.9µM*

What do the screens show for `CC(C)CCOc1ccc(-c2c(=O)n(OCc3ccc([N+](=O)[O-])cc3)c3ccccc3[n+]2[O-])cc1`?
HCMV inh: -69*; Pf growth 96h: 28%; Sm TGR block: 13%; FBPA Giardia inh: -4%; Pf growth 48h: 33%

How did Cc1ccc(-n2c(-c3ccco3)nc3c(cnn3-c3ccccc3C)c2=O)cc1 do in these assays?
HCMV inh: -61*!; Pf growth 96h: -9%; Sm TGR block: -9%; FBPA Giardia inh: -3%

How did COc1ccc(C(=O)N/N=C/c2ccc(N3CCOCC3)s2)cc1OC do in these assays?
HCMV inh: -6; Pf growth 96h: inconclusive; Sm TGR block: -29%; Pf growth 48h: inconclusive

Results for C=CCn1c(SCC(=O)Nc2ccc3c(c2)OCCO3)nnc1-c1ccccn1 ?
HCMV inh: 11; Pf growth 96h: 0%; Sm TGR block: 6%; FBPA Giardia inh: 4%; Pf growth 48h: 9%

How did CCC/C=C(\CCC)C(NS(=O)(=O)CC12CCC(CC1=O)C2(C)C)c1ccc(C(=O)OC)cc1 (stereo unspecified) do in these assays?
FBPA Giardia inh: -6%

Results for CC(=O)c1cccc(-n2c(CCC(=O)O)ccc2-c2ccccc2)c1 ?
HCMV inh: -8; Pf growth 96h: 3%; Sm TGR block: 18µM*; FBPA Giardia inh: 10%; Pf growth 48h: -12%

How did COc1ccc([C@@H]2CC=C(C(=O)O)[C@H](c3ccc(Cl)cc3)N2S(=O)(=O)c2ccc(C)cc2)cc1OC do in these assays?
HCMV inh: -22; Pf growth 96h: 13µM*; Sm TGR block: -23%; Pf growth 48h: inconclusive

What do the screens show for `COc1ccc(N(CC(=O)N/N=C/c2ccccc2OC)S(=O)(=O)c2ccccc2)cc1`?
HCMV inh: -12; Pf growth 96h: -15%; Sm TGR block: -5%; FBPA Giardia inh: -5%

How did COc1ccc(Br)cc1C(=O)Nc1cc(C)cc(C)c1 do in these assays?
HCMV inh: -37; Pf growth 96h: inconclusive; Sm TGR block: 3%; FBPA Giardia inh: -1%; Pf growth 48h: -13%

Results for O=c1c2ccccc2c(C=Nc2ccc(S(=O)(=O)N3CCCCC3)cc2)c(O)n1-c1ccc(Cl)cn1 ?
HCMV inh: 56; Pf growth 96h: 4%; Sm TGR block: -1%; FBPA Giardia inh: 2%; Pf growth 48h: -6%

How did O=C1OCC=C1NNC(=O)c1cccnc1 do in these assays?
HCMV inh: -35; Pf growth 96h: inconclusive; Sm TGR block: 40µM*; FBPA Giardia inh: -17%; Pf growth 48h: 11%

What do the screens show for `O=c1[nH]c(Nc2ccc3c(c2)OCCO3)nnc1Cc1ccc(Cl)cc1`?
HCMV inh: -28; Pf growth 96h: 72%; Sm TGR block: 8%; FBPA Giardia inh: 2%; Pf growth 48h: inconclusive

What do the screens show for `O=C1OC[C@H]2CCCN2C(=O)[C@@H](CC(=O)N(CCO)Cc2ccccc2)C/C=C\C[C@@H]1Cc1ccc(F)cc1`?
HCMV inh: -4

What do the screens show for `COc1ccc(C(=O)N2CCC[C@@]3(CCN(c4cccc(-c5ccccc5)c4)C3)C2)cc1`?
FBPA Giardia inh: -11%

How did COc1ccccc1C(NC(=O)CC(C)C)c1c(O)ccc2ccccc12 (stereo unspecified) do in these assays?
HCMV inh: 49; Pf growth 96h: -5%; Sm TGR block: -24%; FBPA Giardia inh: 22%; Pf growth 48h: inconclusive

What do the screens show for `Nc1nc(NCCOCCO)nc(NC2CCCCC2)c1[N+](=O)[O-]`?
HCMV inh: -1; Pf growth 96h: 12µM*; Sm TGR block: 6%; FBPA Giardia inh: -1%; Pf growth 48h: inconclusive

How did CCc1cccc(OCC(=O)Nc2cc(Cl)ccc2-n2cncn2)c1 do in these assays?
HCMV inh: -19; Pf growth 96h: inconclusive; Sm TGR block: -3%; Pf growth 48h: 13µM*

What do the screens show for `O=C1C=C(c2ccc(O)cc2)C[C@@H](c2ccc(Cl)cc2)C1`?
HCMV inh: -4; Pf growth 96h: 2.3µM*; Sm TGR block: -5%; Pf growth 48h: 3.7µM*

What do the screens show for `O=C(Nc1ccc(S(=O)(=O)N2CCCCCC2)cc1)c1[nH]ncc1[N+](=O)[O-]`?
HCMV inh: -87*; Pf growth 96h: inconclusive; Sm TGR block: -19%; Pf growth 48h: inconclusive

Results for O=C(Nc1ccccc1C(=O)N1CCCCCC1)c1ccc(Cl)cc1 ?
HCMV inh: inconclusive; Pf growth 96h: 49%; Sm TGR block: 2%; FBPA Giardia inh: 5%; Pf growth 48h: -24%

How did Cc1ccc(NS(=O)(=O)c2ccc(C(=O)N3CCCCCCC3)cc2)cc1 do in these assays?
HCMV inh: -26; Pf growth 96h: 2.1µM*; Sm TGR block: 0%; Pf growth 48h: inconclusive

What do the screens show for `O=C(OCN1C(=O)c2ccccc2C1=O)c1cc(S(=O)(=O)N2CCOCC2)ccc1F`?
HCMV inh: -11; Pf growth 96h: 0%; Sm TGR block: -15%; Pf growth 48h: 20%

What do the screens show for `COc1cccc(C(=O)OCC(=O)c2ccc(Br)s2)c1OC`?
HCMV inh: 32; Pf growth 96h: inconclusive; Sm TGR block: -6%; Pf growth 48h: 5%

Screening results (PubChem BioAssay)
